Laboratory results taken from PubChem BioAssay (NCATS).
Results filed as inconclusive are left out. Activity calls are given as the source filed them. The call rests on the fitted dose curve.

Assays:
[1] = Primary qHTS for inhibitors of SARS-S pseudo-typed particle cell entry (AID 1479145); further: nearly all actives have a fitted effect of over 45% in size
[2] = Primary qHTS for Huh7 cytotoxicity: counterscreen for inhibitors of MERS-S pseudotyped particle cell entry (AID 1479147)
[3] = Primary qHTS for inhibitors of MERS-S pseudo-typed particle cell entry (AID 1479149); further: nearly all actives have a fitted effect of over 60% in size; further: potency means the concentration at half of the fitted maximal effect
[4] = Primary qHTS for Vero E6 cytotoxicity: counterscreen for inhibitors of SARS-S pseudo-typed particle cell entry (AID 1479150)
[5] = Cytotoxicity counterscreen for inhibitors of SARS-CoV-2 cell entry (AID 1645845); further: nearly all actives have a fitted effect of over 50% in size
How it was run: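 HEK293-ACE2 cells (Expi293F stably expressing human ACE2) seeded overnight, then compound for 1 h plus 48 h at 37C. Viability as ATP content by luminescence; normalized to wells with cells and media-only wells.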

Measured: Potency

CCn1cc(C(=O)O)c(=O)c2ccc(C)nc21
inactive: [1] | [2] | [3] | [4] | [5]

O=NN(CCCl)C(=O)NC1CCCCC1
inactive: [1] | [2] | [3] | [4] | [5]

CC(S)C(=O)NCC(=O)O (stereo not given)
inactive: [1] | [2] | [3] | [4] | [5]

NC(=Nc1ccccc1)Nc1ccccc1
inactive: [1] | [2] | [3] | [4] | [5]

C1N2CN3CN1CN(C2)C3
inactive: [1] | [2] | [3] | [4] | [5]

Cc1onc(-c2c(Cl)cccc2Cl)c1C(=O)N[C@@H]1C(=O)N2[C@@H]1SC(C)(C)[C@@H]2C(=O)O
inactive: [1] | [2] | [3] | [4] | [5]

CC1(C)O[C@@H]2[C@@H](CO[C@@]3(COS(N)(=O)=O)OC(C)(C)O[C@@H]23)O1
inactive: [1] | [2] | [3] | [4] | [5]

COc1cc(Cc2cnc(N)nc2N)cc(OC)c1OC
inactive: [1] | [2] | [3] | [4] | [5]

CN(CCOc1ccc(NS(C)(=O)=O)cc1)CCc1ccc(NS(C)(=O)=O)cc1
inactive: [1] | [2] | [3] | [4] | [5]

Nc1cccc2c1CN(C1CCC(=O)NC1=O)C2=O (stereo not given)
inactive: [1] | [2] | [3] | [4] | [5]

O=C1Cc2cc(CCN3CCN(c4nsc5ccccc45)CC3)c(Cl)cc2N1
inactive: [1] | [2] | [3] | [4] | [5]

CNCCc1ccccn1
inactive: [1] | [2] | [3] | [4] | [5]

NC[C@H](O)c1ccc(O)c(O)c1
inactive: [1] | [2] | [3] | [4] | [5]

NC(=O)c1cn(Cc2c(F)cccc2F)nn1
inactive: [1] | [2] | [3] | [4] | [5]

CC(=O)N[C@@H](CS)C(=O)O
inactive: [1] | [2] | [3] | [4] | [5]

COc1ccc(Cl)cc1C(=O)NCCc1ccc(S(=O)(=O)NC(=O)NC2CCCCC2)cc1
inactive: [1] | [2] | [3] | [4] | [5]

CC(=O)Nc1nnc(S(N)(=O)=O)s1
inactive: [1] | [2] | [3] | [4] | [5]

CNS(=O)(=O)Cc1ccc2[nH]cc(CCN(C)C)c2c1
inactive: [1] | [2] | [3] | [4] | [5]

Cc1cn([C@H]2C=C[C@@H](CO)O2)c(=O)[nH]c1=O
inactive: [1] | [2] | [3] | [4] | [5]

CC(C)c1nc(CN(C)C(=O)N[C@H](C(=O)N[C@@H](Cc2ccccc2)C[C@H](O)[C@H](Cc2ccccc2)NC(=O)OCc2cncs2)C(C)C)cs1
inactive: [1] | [2] | [3] | [4] | [5]

O=c1[nH]cc(F)c(=O)[nH]1
inactive: [1] | [2] | [4] | [5]
active: [3] 8.91 µM

CCCNC(=O)NS(=O)(=O)c1ccc(Cl)cc1
inactive: [1] | [2] | [3] | [4] | [5]

CCOC(=O)[C@H](CCc1ccccc1)N[C@@H](C)C(=O)N1[C@H](C(=O)O)C[C@@H]2CCC[C@@H]21
inactive: [1] | [2] | [3] | [4] | [5]

Clc1ccc(C(c2ccccc2Cl)C(Cl)Cl)cc1 (stereo not given)
inactive: [1] | [2] | [3] | [4] | [5]

O=C(C1CCCCC1)N1CC(=O)N2CCc3ccccc3C2C1 (stereo not given)
inactive: [1] | [2] | [3] | [4] | [5]

CS(=O)(=O)OCCCCOS(C)(=O)=O
inactive: [1] | [2] | [3] | [4] | [5]

CC(C)[N+](C)(CCOC(=O)C1c2ccccc2Oc2ccccc21)C(C)C
inactive: [1] | [2] | [3] | [4] | [5]

C[C@@H]1C[C@H]2[C@@H]3CCC4=CC(=O)C=C[C@]4(C)[C@@]3(F)[C@@H](O)C[C@]2(C)[C@@]1(O)C(=O)CO
inactive: [1] | [2] | [3] | [4] | [5]

CC(=O)Oc1cc2c(s1)CCN(C(C(=O)C1CC1)c1ccccc1F)C2 (stereo not given)
inactive: [1] | [2] | [3] | [4] | [5]

O=C(OC1C[C@H]2CC[C@@H](C1)[N+]21CCCC1)C(O)(c1ccccc1)c1ccccc1 (stereo not given in full)
inactive: [1] | [2] | [3] | [4] | [5]

COC(=O)C(c1ccccc1Cl)N1CCc2sccc2C1 (stereo not given)
inactive: [1] | [2] | [3] | [4] | [5]
